Source: PubChem BioAssay AID372 (MTDP, 2006)
Among all 100,000 compounds or so, about 770 (0.77%) were called active. The sample as a whole holds a higher share of actives than the screen did. Values without a mark were called inactive. Cut-off read from the data, not from the text of the source: active = inhibition above about 50%; inactive = the rest.

Target: Gag-Pol polyprotein (Human immunodeficiency virus type 1 group M subtype B (isolate HXB2)) (UniProt P04585)
Test: RNase H inhibition, HIV 1 Gag Pol polyprotein, FRET biochemical assay, screening (AID 372)
Details: HIV-1 RT RNase H, FRET RNA/DNA substrate fluorescence; at 10 µM; stronger effect = higher value

SMILES	inhibition
N#C/C(=C\c1ccccc1)C(=O)Nc1ccccc1Br	9%
CCc1ccc(NC(=O)C(CC)c2ccccc2)cc1 (configuration not stated)	44%
COc1ccc(NC(=O)C(=O)NCc2ccccn2)cc1	8%
O=C1NC(=S)N(c2ccc(Cl)cc2)C(=O)/C1=C/c1ccc(N2CCCC2)o1	10%
COc1ccc(/C=N/Nc2ccc([N+](=O)[O-])cc2)cc1Br	7%
CCOC(=O)C1=C(C)N=c2s/c(=C\c3ccc(OC)c(Br)c3)c(=O)n2C1c1ccccc1Cl (configuration not stated)	29%
C=CCOc1ccc(C=O)cc1I	25%
COc1ccc2c(c1)c(=O)oc1cc(OCc3ccc(C(=O)O)cc3)ccc12	19%
COc1ccc(N2N=C(c3ccc(C)cc3)CC2c2cccs2)cc1 (configuration not stated)	6%
Cc1cc(C(=O)Nc2ccc(S(=O)(=O)Nc3nccs3)cc2)ccc1[N+](=O)[O-]	6%
CCCCNCCCCCOc1ccccc1C(C)C	5%
Cc1cccc(OCCn2cc(C=C3C(=O)NC(=S)NC3=O)c3ccccc32)c1	7%
O=C(O)CCC(=O)NNC(=O)c1ccncc1	10%
O=c1nc(/C=C/c2ccc(-c3ccc(F)c(Cl)c3)o2)cc(C(F)(F)F)[nH]1	48%
Cc1cc(C)c2oc(-c3ccc(C)c(NC(=O)COc4ccccc4C)c3)nc2c1	55% (active)
CC12c3ccccc3C(C)(c3ccccc31)C1C(=O)NC(=O)C12 (configuration not stated)	3%
O=C(Nc1cccc(-c2nc3cc(Cl)ccc3o2)c1)c1ccc2c(c1)OCCO2	9%
CN(CCO)c1nc(-c2ccccc2)c2cc(Cl)ccc2n1	50% (active)
CC(C)OC(=O)c1ccc(NC(=O)c2ccc(Br)cc2)cc1	11%
NC1=NC(=O)/C(=C/c2cccc(OS(=O)(=O)c3ccc4ccccc4c3)c2)S1	50% (active)
CCOc1ccc(C(=O)NC(=S)Nc2ccccn2)cc1Cl	12%
O=C1CC(c2ccc(Cl)cc2)CC2=C1C(c1ccccc1F)Nc1ccccc1N2 (configuration not stated)	0%
O=C(CCN1C(=O)/C(=C/c2ccccc2Cl)SC1=S)Nc1ccc(-c2ccccc2)cc1	16%
CSc1nc(-c2ccccc2)c(C#N)c(=O)n1C	15%
OCCNCCCOc1cc(Cl)ccc1Cl	8%
NC(=O)c1ccccc1NC(=O)c1sc2ccccc2c1Cl	0%
O=C(Nc1ccc2oc(-c3cc(Br)ccc3Cl)nc2c1)c1ccc([N+](=O)[O-])o1	20%
